The source of these data is PubChem BioAssay (NCI).

Each structure is given as a SMILES string. The panel holds about 83,000 compounds, 20% with a hit somewhere; the sample as a whole holds those more often.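 Assay: single dose, 48 h. Readout: percent growth (0 = no net growth; negative = cell death). Active: <10.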 Unmarked numbers belong to inactive results. The source made the active and inactive calls.

This test has as its system EKVX NSCLC. The test can be described thus: NCI-60 one-dose screen, 48 h (100 = growth as untreated, 0 = no growth, -100 = all killed). The note with it: 10 µM unless noted. The procedure:
Growth inhibition of the EKVX human Non-Small Cell Lung tumor cell line is measured as a screen for anti-cancer activity. Cells are grown in 96 well plates and exposed to the test compound for 48 hours. Compounds are tested at a single concentration, which is 10^-5 M for most compounds. The reported endpoint is percent growth (GI% or GIPRCNT), where numbers from 0 - 100% represent growth inhibition, and numbers from -100% - 0 represent cell death. For example, a value of 40 represents 60% growth inhibition. A value of 0 means no net growth occurred over the course of the experiment. A value of -40 indicates 40% of cells at the beginning of the experiment died by the end of the experiment. A value of -100 means all cells are dead at the end of the experiment.
NCI-60 Human Tumor Cell Lines Screen was performed using the standard one-dose NCI protocol, which is described in more detail at https://dtp.cancer.gov/discovery_development/nci-60/default.htm.
Compounds with GIPRCNT values below 10 were considered active. Activity score was based on GIPRCNT using the following formula: […]
Score is 0 for GIPRCNT values of 100 or above, 50 for GIPRCNT values of 0, and 100 for GIPRCNT values of -100.
For the molecule `Oc1c(Cl)cc(Cl)c(Cl)c1Cc1c(O)c(Cl)cc(Cl)c1Cl`, the growth was -4.03% (active).
`CC[C@@H](C)/C=C(C)/C=C/C(O)=C1\C(=O)N[C@@H](Cc2ccc(OC(=O)[C@@](OC)(c3ccccc3)C(F)(F)F)cc2)C1=O`: the growth was 54.1%.
Consider `Cc1ccc(-c2csc(N)n2)cc1`, for which the growth is 104%.
Turning to `CC(=O)N1N=C(c2ccc(Nc3ccnc4cc(Cl)ccc34)cc2)CC1c1ccc(Cl)cc1` (stereo not given), the growth was 36.4%.
Take `Cc1nn(-c2ccccc2)cc1/C=C1\SC(N2CCCCC2)=NC1=O`: the growth was 94.2%.
Take `COc1ccc2c(c1)CC[C@@H]1[C@@H]2CC[C@]2(C)[C@@H](O)C(=O)C[C@@H]12`: the growth is 102%.
On to `COc1cc(/C=C/C(=O)CC(=O)/C=C/c2ccc(OC(=O)C3C4CC5CC(C4)CC3C5)c(OC)c2)ccc1OC(=O)C1C2CC3CC(C2)CC1C3` (stereo not given), for which the growth is 109%.
Consider `CCOC(=O)c1cc2oc(/C=C/c3cc(=O)c4cc(Cl)ccc4o3)cc2[nH]1`, for which the growth is 89.7%.
As for `COCCCNS(=O)(=O)c1ncnc2nc[nH]c12`, the figure is 101%; as for `CCOc1cc(/C=C/C(=O)C(C(=O)/C=C/c2ccc(OC(=O)CNc3nc4ccccc4[nH]3)c(OCC)c2)C(=O)CNc2nc3ccccc3[nH]2)ccc1OC(=O)CNc1nc2ccccc2[nH]1`, -3.49% (active); as for `O=C(CC(C(=O)c1ccccc1)N1CCN(Cc2ccccc2)CC1)c1ccccc1` (stereo not given), 120%.
As to `C[C@H]1O[C@@H](O[C@H]2[C@@H](O)C[C@H](O[C@H]3[C@@H](O)C[C@H](O[C@H]4CC[C@]5(C)C6CC[C@]7(C)[C@@H](C8=CC(=O)OC8)CC[C@]7(O)C6CC[C@@H]5C4)O[C@@H]3C)O[C@@H]2C)C[C@H](O)[C@@H]1O` (stereo not given in full), the growth is -98.4% (active).
On to `COc1ccc(C2=NN(C(C)=O)C(c3c(C)nn(-c4ccccc4)c3N3CCOCC3)C2)cc1` (stereo not given), for which the growth was 88.2%.
For the molecule `Cc1sc2nc3c4ccccc4c(NCCCN(C)C)nn3c(=O)c2c1C`, the growth is 75.9%.
Regarding `Cn1c(=O)c2[nH]c(=S)n(Cc3ccccc3)c2n(C)c1=O`, the growth is 125%.
As for `Cc1cc(Cl)ccc1Nc1nc(C(F)(F)F)ccc1C(=O)N/N=C/c1ccc(Cl)cc1`, the growth was 3.77% (active).
As to `NC(=NCCCCCCN=C(N)/N=C(\N)Nc1ccc(Cl)cc1)/N=C(\N)Nc1ccc(Cl)cc1`, the growth was 23.9%.
As for `CCOC(=O)C1C(=O)NC(C(=O)OCC)(C(=O)OCC)C1CC` (stereo not given), the figure is 117%.
On to `Cc1ccc(OCC(=O)Nc2ccc(Oc3ccccc3)cc2)c([N+](=O)[O-])n1`, for which the growth is 89.5%.
Take `O=C(Nc1nc2ccc(OC(F)(F)F)cc2s1)c1ccc(F)cc1`: the growth was 15.6%.
Regarding `COc1ccccc1-n1c(-c2ccc(O)cc2C)cn2c3c(=O)[nH]c(=O)n(C)c3nc12`, the growth is 98.7%.
Turning to `CCOC(=O)CCN(c1c(Cl)ssc1=O)C(C)C`, the growth is 107%.
As for `Cc1nn(-c2nc3ccccc3s2)c(C)c1Oc1ccccc1O`, the figure is 93.2%.
Turning to `O=C(c1ccc(N2CCOCC2)cc1[N+](=O)[O-])N1CCOCC1`, the growth was 18.9%.
Turning to `O=C(NCCNC(=O)Oc1cccc2ccccc12)Oc1cccc2ccccc12`, the growth is 92.9%.
As for `COc1ccc(C2=NN(C(C)=O)C(c3cccc(Nc4ccnc5cc(Cl)ccc45)c3)C2)cc1` (stereo not given), the figure is 64.7%; as for `C=C(CN1CCc2c([nH]c3ccccc23)C1)c1ccc(C(=O)Nc2ccon2)cc1`, 80.3%.
In the case of `CSc1nc(Nc2ccc(S(=O)(=O)Nc3ccon3)cc2)c(C#N)c(-c2ccc(Cl)cc2)n1`, the growth is 98.5%.
For `C(#Cc1ccccc1C#Cc1ccccn1)c1ccc(OCCCCCCOc2ccc(C#Cc3ccccc3C#Cc3ccccn3)cc2)cc1`, the growth is 42.5%.
Regarding `O=C1OC2(c3ccccc31)c1ccccc1-c1ccccc12`, the growth is 87.9%.
For the molecule `Cc1ccc(/C=C/C(=O)c2ccc(F)cc2)s1`, the growth is 81.1%.
On to `C[C@@H]1[C@H]2[C@H](C=C3[C@@H]4CC[C@H]5Cc6nc7c(nc6C[C@]5(C)[C@H]4C[C@@H](O)[C@@]32C)C[C@@H]2CC[C@H]3C4=C[C@@H]5O[C@@]6(CC[C@](C)(CO)O6)[C@@H](C)[C@@]5(O)[C@@]4(C)[C@H](O)C[C@@H]3[C@@]2(C)C7)O[C@]12CCC(C)(C)O2`, for which the growth was 21.8%.
`CCOC(=O)CNC(=O)C1(NC(=O)CNC(=O)OCc2ccccc2)CCCC1`: the growth is 99.4%.
As for `CN1CCN(c2nc3scc(-c4ccccc4)c3c(=O)[nH]2)CC1`, the growth is 90.3%.
Take `O=C(/C=C/c1cccc(Nc2ccnc3cc(Cl)ccc23)c1)c1ccc(Cl)cc1`: the growth is 60.3%.
As to `Nc1ccc2c(c1Br)Cc1ccccc1-2`, the growth was 68%.
On to `CC(=O)OCC(=O)[C@@]1(O)CC[C@H]2[C@@H]3CCC4=CC(=O)CC[C@]4(C)[C@@]3(F)[C@@H](O)C[C@@]21C`, for which the growth was 88.8%.
Turning to `Fc1ccc(-c2nn3c(-c4cc(C(F)(F)F)cc(C(F)(F)F)c4)nnc3s2)cc1`, the growth was 71.1%.
Take `CC(=O)Nc1ccc(C(=O)COc2ccc(/C=C3\CCc4ccccc4C3=O)cc2)cc1`: the growth is 99.8%.
`Cc1csc(C#Cc2cncc(O)c2)n1`: the growth is 110%.
